Reference: PubChem BioAssay (Tox21)
Results filed as inconclusive are left out. A number with no mark means an inactive call. Activity calls are given as the source filed them. The call rests on the fitted dose curve.

assay: qHTS assay to identify small molecule agonists of the hypoxia (HIF-1) signaling pathway - cell viability counter screen (AID 1224844); settings: HRE-bla ME-180 viability, CellTiter-Glo luminescence, 17 h; series mostly up to 76.8 µM; activity change, negative = cytotoxicity: at the top concentration; further: nearly all actives have a fitted effect of over 50% in size
Text: National Center for Advancing Translational Sciences [NCATS]
NIH Chemical Genomics Center [NCGC]
U.S. Environmental Protection Agency [EPA]
National Institutes of Environmental Health Sciences [NIEHS]
National Toxicology Program [NTP]
U.S. Food and Drug Administration [FDA]
Hypoxia-inducible factor-1 (HIF-1) is the major hypoxia-regulated transcription factor that controls cellular responses to low oxygen concentration. HIF-1 is composed of two subunits: hypoxia responsive HIF-1-alpha and constitutively expressed HIF-1-beta, which is also known as aryl hydrocarbon receptor nuclear translocator. During hypoxic conditions, HIF-1-alpha heterodimerizes with HIF-1-beta and translocates into the nucleus where the HIF-1 complex binds to the hypoxia-response element (HRE) and activates expression of target genes such as VEGF (vascular endothelial growth factor). The HIF-1 pathway is essential to normal growth and development, and is involved in the pathophysiology of cancer, inflammation, and ischemia.
Using a beta-lactamase reporter-gene under control of the hypoxia response element, a cell-based assay [CellSensor(TM) HRE-bla ME-180 from Life Technologies, Carlsbad, CA] was used to measure hypoxia-induced signaling. Tox21 10K library compounds were measured for their ability to induce the reporter gene activity. The cytotoxicity of the Tox21 compound library against HRE-bla ME-180 cell line was tested in parallel by measuring cell viability using CellTiter-Glo assay (Promega, Madison, WI) in the same assay wells.
Tox21 Assay Protocol Summary:
HRE-bla ME-180 cells were dispensed at 2,000 cells per well in 6 uL of assay medium containing 0.5% dialyzed FBS into black wall/clear-bottom 1536-well plates using a Multidrop Combi (Thermo Scientific, Waltham, MA) dispenser. After the assay plates were incubated at 37C and 5% CO2 for 5 hrs, 23 nL of compounds dissolved in DMSO, positive controls or DMSO only was transferred to each well of the assay plate using a Pintool station (Kalypsys, San Diego, CA). The assay plates were incubated at 37C and 5% CO2 for 17 hrs. One uL of LiveBLAzerTM B/G FRET substrate (CCF4-AM) (Life Technologies) was added to each well using a Flying Reagent Dispenser (FRD, Aurora Discovery, San Diego, CA). After 2 hr incubation at room temperature, fluorescence intensity (405 nm excitation, 460 nm and 530 nm emissions) was measured using an Envision plate reader (PerkinElmer, Shelton, CT). For cytotoxicity, 4 ul/well of CellTiter-Glo reagent was added into the assay plates using an FRD. After 30 min incubation at room temperature, the luminescence intensity was measured using a ViewLux plate reader (PerkinElmer).
On the % scale 0 is the no-effect control and ±100 the full control effect; potency means the concentration at half of the fitted maximal effect.

In order of falling “activity change, negative = cytotoxicity” value:
1. CC(=O)[O][Al]  12.3%
2. CC(COCCO)OCCO (stereo not given)  10.8%
3. CCCCO  9.91%
4. CC(C)(O)c1ccc(CNC(=O)c2cccnc2Oc2ccc(F)cc2)cc1  7.79%
5. OCCNCc1ccccc1  6.79%
6. Nc1cccc(S(=O)(=O)c2cccc(N)c2)c1  5.25%
7. C=CC1CC2C=CC1C2 (stereo not given)  4.8%
8. CCOC(=O)Cc1cccc2ccccc12  3.79%
9. CCCCCCCC#N  3.53%
10. Cc1cc(C(=O)O)ccc1[N+](=O)[O-]  3.07%
11. Cc1cccc(Nc2ccccc2)c1  1.04%
12. O=CC1CC=CCC1 (stereo not given)  0.692%
13. CC1OC(=O)C(C)OC1=O (stereo not given)  0.252%
14. CC(C)(C)OCC1CO1 (stereo not given)  -2.3%
15. Nc1cccc([N+](=O)[O-])c1  -4.89%
16. CCOc1ccc(O)cc1  -10%
17. Cc1oc2c(NC(=O)c3c(Cl)cccc3Cl)cccc2c1C(C)(C)O  -10.1%
18. CN(C)C(=O)NC1(c2ccccc2)CCN(CC[C@@]2(c3ccc(F)c(F)c3)CN(C(=O)c3ccccc3)CCO2)CC1  -10.5%
19. Brc1c2ccccc2cc2ccccc12  -24.1%

In the case of `CCCCCCCCCCCCCCOS(=O)(=O)O`, the Potency is reported as 54.9 µM (active).
With `CCc1c(C(=O)NN2CCCCC2)nn(-c2ccc(Cl)cc2Cl)c1-c1ccc(Br)cc1` the Potency was 21.9 µM (active).

In order of falling “activity change, negative = cytotoxicity” value:
1. CN1CCN(C(c2ccccc2)c2ccccc2)CC1  22.9% [at 35.3 µM]
2. O=C(NCCO[N+](=O)[O-])c1cccnc1  6.24% [at 35.3 µM]
3. O=C1[C@H]2CCCC[C@H]2C(=O)N1CCCCN1CCN(c2nsc3ccccc23)CC1  5.8% [at 35.3 µM]
4. c1ccc(C(O[C@H]2CCCN(CCc3ccc4c(c3)OCO4)C2)c2ccccc2)cc1  2.3% [at 35.3 µM]
5. CCOCC(O)COc1ccc(NC(=O)CC[S+](C)C)cc1 (stereo not given)  2.22% [at 35.3 µM]
6. COc1cc2nc(N(C)CCCNC(=O)C3CCCO3)nc(N)c2cc1OC (stereo not given)  1.97% [at 35.3 µM]
7. COc1ccc2cccc(CCNC(C)=O)c2c1  1.94% [at 35.3 µM]
8. CCN(CC)CCNC(=O)c1cc(Br)c(N)cc1OC  1.6% [at 35.3 µM]
9. NCC(=O)CCC(=O)O  0.166% [at 35.3 µM]
10. CC1(c2ccccc2)OC(C(=O)O)=CC1=O (stereo not given)  -0.409% [at 35.3 µM]
11. Nc1ccc(S(=O)(=O)Nc2ccccc2)cc1  -1.57% [at 35.3 µM]
12. NCc1ccccc1Sc1ccccc1CO  -2.2% [at 35.3 µM]
13. CCN(CC)CCOC(=O)C(Cc1cccc2ccccc12)CC1CCCO1 (stereo not given)  -4.64% [at 35.3 µM]
14. CCCNCC(O)COc1ccccc1C(=O)CCc1ccccc1 (stereo not given)  -13.1% [at 35.3 µM]
15. Cc1ccc(N=Nc2c(O)c(C(=O)O)cc3ccccc23)c(S(=O)(=O)O)c1  -13.9% [at 35.3 µM]
16. COc1cc2nc(N3CCN(C(=O)C4COc5ccccc5O4)CC3)nc(N)c2cc1OC (stereo not given)  -14.4% [at 35.3 µM]

In order of falling activity change, negative = cytotoxicity:
1. NCC(=O)O  0.428% [at 15.8 µM]
2. CC(CSC(=O)c1ccccc1)C(=O)N1C[C@@H](Sc2ccccc2)C[C@H]1C(=O)O (stereo not given in full)  -3.08% [at 15.8 µM]
3. C/C=C/C(=O)CC  -6.33% [at 15.8 µM]
